PubChem BioAssay (Tox21)
Inconclusive results are not listed. The source made the active and inactive calls. Calls follow the shape of the dose curve; as a rule, active = well fitted cell-killing curve with a large enough effect in the repeat runs; inconclusive = weak or mixed curves, or effect the other way; inactive = flat fitted curve, though single readings scatter.

experiment: Caspase-3/7 induction in HepG2 cells by small molecules, qHTS cell viability counter screen (AID 1346981); details: CellTiter-Fluor fluorescence, 17 h; series mostly up to 92.4 µM; also: nearly all actives have a fitted effect of over 30% in size
Text: U.S. Tox21 Program National Center for Advancing Translational Sciences [NCATS] NIH Chemical Genomics Center [NCGC] U.S. Environmental Protection Agency [EPA] National Institutes of Environmental Health Sciences [NIEHS] National Toxicology Program [NTP] U.S. Food and Drug Administration [FDA] Tox21 Assay Overview: Apoptosis is a process of programmed cell death and plays a central role in the development of multicellular organisms. It is a highly regulated process and induces cell death by activating caspases, which are the members of cysteine aspartic acid-specific protease (caspase) family. Caspases involved in apoptosis are classified by their mechanism of action as initiator caspases (caspase-2, -8, -9 and -10) and executioner caspases (caspase-3, -6, and -7). Inhibition of apoptosis results in number of cancers, autoimmune diseases, inflammatory diseases and viral infection. To identify small molecule compounds that induce apoptosis, a homogeneous, luminescent Caspase-Glo 3/7 assay was used. Wild type HepG2 cells were used to screen Tox21 libraries for identifying caspase-3/7 activity inducers. Also cytotoxicity of the compounds was tested in parallel by measuring the cell viability using CellTiter-Fluor assay system in the same wells.
Tox21 Assay Protocol Summary: HepG2 cells were dispensed at 2,000 per well in 5uL of culture medium into white solid bottom 1536-well plates (Corning Life Sciences, Corning, NY) using a Multidrop Combi (Thermo Scientific, Waltham, MA) dispenser. The assay plates were incubated at 37 C and 5% CO2 for 5hr, and then 23nL of compounds dissolved in DMSO and positive control were transferred using a Pintool station ([…], San Diego, CA). The assay plates were incubated at 37C and 5% CO2 for 17hr. For cytotoxicity read, after 16hr incubation at 37C, 1uL CellTiter-Fluor reagent (Promega Corporation, Madison, WI) was added to each well of the assay plates using Flying Reagent Dispenser (FRD, Aurora Discovery, San Diego, CA). After 1hr incubation at 37C and 5% CO2, the fluorescence signal was quantified using a ViewLux plate reader (PerkinElmer, Shelton, CT).

Row | Structure (SMILES) | outcome
1 | C#CC(O)CCCCC (stereo not given) | inactive
2 | CCOC(=O)Cn1c(=O)sc2cccc(Cl)c21 | inactive
3 | CCCCCCCCCCCl | inactive
4 | O=C(O)C(O)[C@H](O)[C@@H](O)[C@H](O)[C@H](O)CO (stereo not given in full) | inactive
5 | Cc1cc(C)cc(OCC2CNC(=O)O2)c1 (stereo not given) | inactive
6 | CCCC=O | inactive
7 | COC(=O)C1=C(C)NC(C)=C(C(=O)OCC(C)=O)C1c1ccccc1[N+](=O)[O-] (stereo not given) | inactive
8 | OC1OC[C@@H](O)[C@H](O)[C@H]1O (stereo not given in full) | inactive
9 | C[C@H]1O[C@@H](n2cc(F)c(=O)[nH]c2=O)[C@H](O)[C@@H]1O | inactive
10 | O=C1OC(=O)c2cc([N+](=O)[O-])ccc21 | inactive
11 | CO | inactive
12 | O=C(O)c1ccc[n+]([O-])c1 | inactive
13 | CO[Si](OC)(OC)OC | inactive
14 | CC(C)(O)Cc1ccccc1 | inactive
15 | CC(C)CCCCCCN | inactive
16 | COc1ccc2cc(C=O)ccc2c1 | inactive
17 | CCn1c(=O)c2c(nc(/C=C/c3ccc(OC)c(OC)c3)n2C)n(CC)c1=O | inactive
18 | NC(N)=NS(=O)(=O)c1ccc(N)cc1 | inactive
19 | CCCCCCCCCCCCI | inactive
20 | N[C@@H](CS)C(=O)O | inactive

Row | Structure (SMILES) | outcome
21 | C#CC(C)(O)CC(C)C (stereo not given) | inactive
22 | COC(=O)CCCCCCCCC(=O)OC | inactive
23 | COc1cc(C)cc(O)c1 | inactive
24 | O=[N+]([O-])c1ccc(CCO)cc1 | inactive
25 | c1ccc(SCCSc2ccccc2)cc1 | inactive
26 | O=C(O)c1cccc(C(=O)O)n1 | inactive
27 | C=CCOc1nc(OCC=C)nc(OCC=C)n1 | inactive
28 | CN(C)CCOC(c1ccc(Cl)cc1)c1ccccn1 (stereo not given) | inactive
29 | CC(=O)N[C@@H](CCC(N)=O)C(=O)O | inactive
30 | OCCCCCCO | inactive
31 | NC(=O)c1ncn([C@@H]2O[C@H](CO)[C@@H](O)[C@H]2O)c1O | inactive
32 | CO[Si](CCCNCCC[Si](OC)(OC)OC)(OC)OC | inactive
33 | CC(C)[N+](C)(C)CC(O)COc1cccc2ccccc12 (stereo not given) | inactive
34 | CC(C)CCCC(C)CCCC(C)CCCCC(C)CCCC(C)CCCC(C)C (stereo not given) | inactive
35 | NC(=O)Nc1nc2ccccc2[nH]1 | inactive
36 | OC/C=C/c1ccccc1 | inactive
37 | C=CC(=O)N1CCOCC1 | inactive
38 | O=C(O)c1ccccc1S | inactive
39 | CC(C)(C)C(=O)/C=C/c1ccc(Cl)cc1 | inactive
40 | CC(C)[C@H](N)C(=O)OCCOCn1cnc2c(=O)[nH]c(N)nc21 | inactive
